Screens (PubChem)
The list is not random: actives were taken first. Their share in the collection is about 2.9%.
Bim-Mcl-1: inhibitors of Bim-Mcl-1 interaction, human; Bead-based flow cytometry, Bim peptide-Mcl-1 binding; hit rate 0.1% among 190,000; AID 1009; Q07820; inhibition, % at 10 µM; in the data active means inhibition above about 40%;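 further: 0% = no compound tracer wells and 100% = peptide blocker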
Target sequence (Q07820 whole entry, looked up): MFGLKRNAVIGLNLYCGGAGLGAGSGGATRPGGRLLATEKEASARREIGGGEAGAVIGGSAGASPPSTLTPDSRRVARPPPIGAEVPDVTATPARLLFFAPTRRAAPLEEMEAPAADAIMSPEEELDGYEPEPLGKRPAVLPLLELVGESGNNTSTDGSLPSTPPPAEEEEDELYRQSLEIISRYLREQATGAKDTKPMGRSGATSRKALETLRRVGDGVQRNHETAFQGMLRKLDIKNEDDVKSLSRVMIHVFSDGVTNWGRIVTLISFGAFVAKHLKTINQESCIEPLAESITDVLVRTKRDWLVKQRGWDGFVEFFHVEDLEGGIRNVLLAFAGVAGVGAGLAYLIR
Hck Nef HTS: inhibitors of human Hck kinase activated by Nef; P08631; Recombinant Hck-YEEI plus Nef, Z-Lyte FRET kinase assay; inhibition, % at 20 µM; hit rate 0.68% among 220,000; AID 463187;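 active means Hck-Nef kinase inhibition above about 50%, limit read from the data; inactive means inhibition below that limit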;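 further: 0% = DMSO with Hck plus Nef and 100% = Hck alone without Nef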
Mcl1-Noxa inh: disrupts binding of human Mcl-1 to Noxa peptide | Q07820 | TR-FRET Mcl-1/Noxa peptide binding, 2 h | inhibition, % at 21.7 µM | hit rate 1.5% among 220,000;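 active means compounds that cut the protein-peptide binding signal by more than 50% relative to plate controls in a single-dose test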;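 further: His-tagged Mcl-1 with rhodamine Noxa BH3 peptide and terbium anti-His antibody; 0% = Mcl-1 plus Noxa peptide wells and 100% = peptide-only wells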
Mcl1 Bid PPI: disrupts binding of human Mcl-1 to Bid peptide. AID 1021. inhibition, % at 21.7 µM. TR-FRET Mcl-1/Bid-Dy647 peptide binding, 1536-well. Q07820. hit rate 0.97% among 220,000;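 active means compounds that cut the binding signal by more than half at the single screening dose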;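 further: His-tagged Mcl-1 with europium anti-His antibody binding Bid BH3 peptide; 0% = Mcl-1 plus peptide wells and 100% = peptide-only wells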
Pf gametocyte: kills late stage P. falciparum gametocytes; P. falciparum stage V gametocytes, ATP luminescence, 24 h; inhibition, % at 10.9 µM; hit rate 0.065% among 150,000; AID 743093;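 active means inhibition above the mean plus 3 SD of compounds within the control limits, set per campaign, cut at about 38% in these data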;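 further: 0% = DMSO wells and 100% = medium only without gametocytes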
14-3-3 Bad PPI: disrupts binding of bovine 14-3-3 zeta to phospho-Bad peptide | TR-FRET 14-3-3zeta/Dy647-pBad peptide displacement, 1 h | inhibition, % at 21.7 µM | hit rate 0.71% among 220,000;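 active means inhibition above about 70%, limit read from the data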;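 further: 0% = full 14-3-3 plus peptide FRET controls and 100% = background without 14-3-3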
Target sequence (P63103 whole entry, looked up): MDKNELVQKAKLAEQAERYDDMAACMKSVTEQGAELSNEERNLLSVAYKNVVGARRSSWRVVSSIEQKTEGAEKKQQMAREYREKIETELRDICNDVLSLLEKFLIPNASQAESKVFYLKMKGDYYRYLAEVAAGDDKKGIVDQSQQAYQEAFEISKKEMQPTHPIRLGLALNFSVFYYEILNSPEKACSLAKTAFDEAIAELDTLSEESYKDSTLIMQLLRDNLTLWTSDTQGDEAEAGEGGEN
Hck-Nef confirm: confirmation of Hck-Nef kinase inhibitors; shares compounds with Hck Nef HTS; AID 463188; Recombinant Hck-YEEI:Nef, Z-Lyte FRET kinase assay; hit rate 28% among 1,300; calls only at 10 µM;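 active means average inhibition of at least 50%, with Z-scores no higher than 3 in both the phospho-tyrosine peptide and fluorescence counterscreens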
An asterisk follows results filed as active.

COc1ccc(NC(=O)c2ccc(-c3ccc([N+](=O)[O-])cc3)o2)cc1 was read as Bim-Mcl-1 0, Hck Nef HTS 29, Mcl1-Noxa inh 51*, Mcl1 Bid PPI 2, Pf gametocyte -13 and 14-3-3 Bad PPI 17.
O=C(O)c1ccc(-n2cccc2/C=C2/NC(=O)N(c3ccccc3)C2=O)cc1 was read as Hck Nef HTS 43, Mcl1-Noxa inh 72*, Mcl1 Bid PPI -34, Pf gametocyte -11 and 14-3-3 Bad PPI 65.
`N#Cc1c(N2C(=O)Nc3ccccc3N2O)sc2c1CCCCCC2` gave Bim-Mcl-1 -5, Hck Nef HTS 5, Mcl1-Noxa inh 8, Mcl1 Bid PPI -6, Pf gametocyte 12 and 14-3-3 Bad PPI -3.
Screening CC1=CC(C)[C@H](/C=N/n2c(=O)[nH]c3c([nH]c4ccc(Br)cc43)c2=O)C(C)C1 (some centres undefined) returned Bim-Mcl-1 0, Hck Nef HTS 61*, Mcl1-Noxa inh 11, Mcl1 Bid PPI -34, Pf gametocyte 2, 14-3-3 Bad PPI -12 and Hck-Nef confirm inactive.
COc1ccc2c(c1)CC(C1(O)C(=O)N(C)c3ccccc31)C2=O (centres undefined) was read as Bim-Mcl-1 -2, Hck Nef HTS -1, Mcl1-Noxa inh -11, Mcl1 Bid PPI -3 and 14-3-3 Bad PPI 74*.
For Cc1cc(NC(=O)c2ccc(Cl)c(S(=O)(=O)N3CCOCC3)c2)no1 the results were Bim-Mcl-1 -5, Hck Nef HTS 3, Mcl1-Noxa inh 9, Mcl1 Bid PPI -12, Pf gametocyte -34 and 14-3-3 Bad PPI -4.
Screening CCOc1ccc(/C=C/C2=Cc3c(sc(NC(=O)CSc4n[nH]c(N)n4)c3C#N)C(C)(C)C2)cc1 returned Bim-Mcl-1 5, Hck Nef HTS 3, Mcl1-Noxa inh 7, Mcl1 Bid PPI -30, Pf gametocyte 7 and 14-3-3 Bad PPI -10.
Screening Cc1cccc(Nc2sc(C(=O)c3cc4cc(Cl)ccc4o3)c(N)c2C#N)c1 returned Hck Nef HTS 56*, Mcl1-Noxa inh 68*, Mcl1 Bid PPI 66*, 14-3-3 Bad PPI 67 and Hck-Nef confirm inactive.
O=C(c1cnccn1)N(Cc1cccs1)C1(C(=O)NC2CCCCC2)CCCCC1 was read as Bim-Mcl-1 54*, Hck Nef HTS 3, Mcl1-Noxa inh 6, Mcl1 Bid PPI 1, Pf gametocyte 14 and 14-3-3 Bad PPI 3.
Screening CC(C)(C)n1nc(-c2ccc(F)cc2)c2c(N)ncnc21 returned Bim-Mcl-1 -2, Hck Nef HTS 109*, Mcl1-Noxa inh -5, Mcl1 Bid PPI -18, 14-3-3 Bad PPI 3 and Hck-Nef confirm active.
For Cc1cc2oc(=O)cc(CN3CCC(C)CC3)c2cc1Cl the results were Bim-Mcl-1 -1, Hck Nef HTS 2, Mcl1-Noxa inh -5, Mcl1 Bid PPI -4 and 14-3-3 Bad PPI -1.
For N#Cc1cccc(NC(=O)COC(=O)c2cccc(N3C(=O)c4ccccc4C3=O)c2)c1 the results were Bim-Mcl-1 -10, Hck Nef HTS 56*, Mcl1-Noxa inh -33, Mcl1 Bid PPI -3, Pf gametocyte 1, 14-3-3 Bad PPI 28 and Hck-Nef confirm inactive.
`CCOC(=O)NCCOC(=O)Nc1ccc(Cl)cc1` gave Bim-Mcl-1 -3, Hck Nef HTS 58*, Mcl1-Noxa inh -7, Mcl1 Bid PPI -4, Pf gametocyte 26, 14-3-3 Bad PPI -4 and Hck-Nef confirm inactive.
`O=C1c2ccc(-c3ccc(F)cc3OCc3ccccc3)cc2S(=O)(=O)c2cccc(C(=O)N3CCN(c4ncc(Br)cn4)CC3)c21` gave Pf gametocyte 20.
`Cc1nc2c(ccc3c([N+](=O)[O-])cccc32)c(C)c1C` gave Bim-Mcl-1 -3, Hck Nef HTS 22, Mcl1-Noxa inh 4, Mcl1 Bid PPI -12, Pf gametocyte 8 and 14-3-3 Bad PPI -2.
For O=c1c2ccccc2nc(/C=C/c2cccnc2)n1CCc1ccccc1 the results were Hck Nef HTS 3, Mcl1-Noxa inh 22, Mcl1 Bid PPI 95*, Pf gametocyte 3 and 14-3-3 Bad PPI 68.
`CC(C)(C)C(=O)C1=C(O)C(=O)N(c2ccccc2)C1c1ccccc1` (centres undefined) gave Pf gametocyte 5.
`COc1cc(C2NC(=O)NC(C)=C2C(=O)OC(C)(C)C)ccc1OCC(=O)O` (centres undefined) gave Bim-Mcl-1 0, Hck Nef HTS 1, Mcl1-Noxa inh 2, Mcl1 Bid PPI -22, Pf gametocyte 6 and 14-3-3 Bad PPI -2.
Screening COC(=O)CCCCC1SCC2NC(=O)NC21O (centres undefined) returned Bim-Mcl-1 -4, Hck Nef HTS 2, Mcl1-Noxa inh -16, Mcl1 Bid PPI -59 and 14-3-3 Bad PPI -3.
Screening CC(C)n1cnc2c(N(C)c3cccc(Cl)c3)nc(N(CCO)CCO)nc21 returned Hck Nef HTS 23, Mcl1-Noxa inh 13, Mcl1 Bid PPI -48 and 14-3-3 Bad PPI 2.
For COc1ccc(CN2CCN(C(=O)c3cc(OC)c(OC)c(OC)c3)CC2)cc1OC the results were Bim-Mcl-1 0, Hck Nef HTS -2, Mcl1-Noxa inh 13, Mcl1 Bid PPI 33 and 14-3-3 Bad PPI 21.
`CSc1nsc(/C=C/Nc2ccc(F)cc2F)c1C#N` gave Bim-Mcl-1 2, Hck Nef HTS 51*, Mcl1-Noxa inh 18, Mcl1 Bid PPI -39, 14-3-3 Bad PPI -7 and Hck-Nef confirm inactive.
For COc1cc(-n2ccnc2SC)c(Cl)cc1Cl the results were Bim-Mcl-1 0, Hck Nef HTS 0, Mcl1-Noxa inh 15, Mcl1 Bid PPI 0, Pf gametocyte 9 and 14-3-3 Bad PPI 5.
For O=C(O)CCCNc1ccc([N+](=O)[O-])c(NCCCC(=O)O)n1 the results were Bim-Mcl-1 1, Hck Nef HTS -3, Mcl1-Noxa inh 20, Mcl1 Bid PPI -18, Pf gametocyte -22 and 14-3-3 Bad PPI 1.
`COc1cccc(N2CC(C(=O)Nc3nnc(SCC(=O)Nc4cc(C)on4)s3)CC2=O)c1` (centres undefined) gave Bim-Mcl-1 0, Hck Nef HTS 52*, Mcl1-Noxa inh -24, Mcl1 Bid PPI 40, Pf gametocyte -10, 14-3-3 Bad PPI 69 and Hck-Nef confirm active.
Screening O=C(CCCN1C(=O)/C(=C\c2cccs2)SC1=S)NNC(=O)c1ccncc1 returned Bim-Mcl-1 -3, Hck Nef HTS 25, Mcl1-Noxa inh -5, Mcl1 Bid PPI -3, Pf gametocyte -1 and 14-3-3 Bad PPI -2.
Screening CC(=O)N1CCC2(CC1)CC(=O)c1cc(OCC(=O)N3CCOCC3)ccc1O2 returned Bim-Mcl-1 0, Hck Nef HTS -44, Mcl1-Noxa inh 7, Mcl1 Bid PPI -30, Pf gametocyte -11 and 14-3-3 Bad PPI -7.
For CC(=O)c1ccc(N2CCN(c3ccc(C(N)=O)cc3[N+](=O)[O-])CC2)cc1 the results were Bim-Mcl-1 -1, Hck Nef HTS 7, Mcl1-Noxa inh 14, Mcl1 Bid PPI -21, Pf gametocyte -1 and 14-3-3 Bad PPI -1.
